# Rows were chosen to be rich in hits. Some 9.2% of all compounds tested hit in one or more screens of this group.
# SMN2 splice up = qHTS Assay for Enhancers of SMN2 Splice Variant Expression; 210,000 compounds, 2.8% hits; Potency, µM (top dose mostly 46.1 µM), for inactives: at the highest dose activity change, positive = activation, most hits filed as activators; HEK293 SMN2-luciferase splicing reporter, luminescence, 30-36 h; note: % of control where 0% means no effect; nearly all actives have a fitted effect of over 55% in size
#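 HEK293 cells carry an SMN2 minigene-luciferase reporter in which exon 7 inclusion puts luciferase in frame. Cells were seeded at 2000 cells/well, attached for 10-12 hours, then exposed to compounds for 30-36 hours at 37C before ONE-Glo luminescence.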
# NPC1 promoter act = qHTS Assay for NPC1 Promoter Activators | Huh7 NPC1 promoter luciferase reporter, 24 h | AID 485313, 2010 | Potency, µM (doses to about 9.22 µM), for inactives: top-dose activation, usual class: activators | 320,000 compounds, 2.4% hits; note: % of control where 0% means no effect; nearly all actives have a fitted effect of over 60% in size
#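 Quantitative HTS used a cell-based reporter: Huh7 cells stably bearing the NPC1 promoter upstream of luciferase were treated with compounds for 24 h, and promoter activation was read as luminescence.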
# ELG1 genotox = qHTS screen for small molecules that induce genotoxicity in human embryonic kidney (HEK293T) cells expressing luciferase-tagged ELG1 | Potency, µM (titrated, usually from 46 µM), inactives show top-dose activity change, positive = activation, actives largely listed as activators | HEK293T ELG1-luciferase reporter, luminescence, 16 h | AID 504466, 2011 | 330,000 compounds, 1.3% hits; note: % of control where 0% means no effect; nearly all actives have a fitted effect of over 60% in size
#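 DMSO vehicle served as control against compound-treated ELG1-luciferase HEK293T cells; exposure lasted 16 hr at 37 °C and 5% CO2, followed by ONE-Glo luminescence detection after 30 min.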
# ELG1 repair inh = qHTS screen for small molecules that inhibit ELG1-dependent DNA repair in human embryonic kidney (HEK293T) cells expressing luciferase-tagged ELG1; HEK293T ELG1-luciferase reporter, luminescence, 16 h; DNA damage induced by 5-fluorouridine; AID 504467, 2011; 330,000 compounds, 2.3% hits; Potency, µM (highest dose often 46.1 µM), without a hit: at the top dose activity change, negative = inhibition, usual class: inhibitors; note: % is set by controls: 0 for no effect and ±100 for the full control effect; nearly all actives have a fitted effect of over 55% in size
#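 Step one: seed 2,000 cells per well. Step two: pin-transfer compound or DMSO alongside 5-fluorouridine. Step three: incubate 16 hr, 37 °C, 5% CO2. Step four: add ONE-Glo, wait 30 min, read luminescence.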
# Rab9 prom act = qHTS Assay for Rab9 Promoter Activators | 320,000 compounds, 2.8% hits | Potency, µM (doses to about 9.22 µM), for inactives: top-dose activation, negative = inhibition, actives largely listed as activators | Huh7 Rab9 promoter-luciferase reporter, luminescence, 24 h; note: % of control where 0% means no effect; nearly all actives have a fitted effect of over 60% in size
#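 Rab9 promoter-driven luciferase in stably transfected Huh7 cells; 1500 cells/well rested 2 h, exposed to compound in DMSO for 24 h at 37 °C, 5% CO2. Luminescence read 10 min after adding luciferase reagent at ambient temperature.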
# FLuc modulator = qHTS profiling assay for firefly luciferase inhibitor/activator using purifed enzyme and Km concentrations of substrates (counterscreen for miR-21 project); 360,000 compounds, 6.9% hits; AID 588342, 2011; purified FLuc, Km substrates, luminescence inhibition; Potency, µM (top dose mostly 57.5 µM), without a hit: at the top dose activity change, negative = inhibition, actives largely listed as inhibitors; Luciferin 4-monooxygenase (Photinus pyralis), P08659;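 note: plate controls were vehicle for no effect and reference inhibitor for full effect; nearly all actives have a fitted effect of over 55% in size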
# Target sequence (P08659 whole entry, looked up): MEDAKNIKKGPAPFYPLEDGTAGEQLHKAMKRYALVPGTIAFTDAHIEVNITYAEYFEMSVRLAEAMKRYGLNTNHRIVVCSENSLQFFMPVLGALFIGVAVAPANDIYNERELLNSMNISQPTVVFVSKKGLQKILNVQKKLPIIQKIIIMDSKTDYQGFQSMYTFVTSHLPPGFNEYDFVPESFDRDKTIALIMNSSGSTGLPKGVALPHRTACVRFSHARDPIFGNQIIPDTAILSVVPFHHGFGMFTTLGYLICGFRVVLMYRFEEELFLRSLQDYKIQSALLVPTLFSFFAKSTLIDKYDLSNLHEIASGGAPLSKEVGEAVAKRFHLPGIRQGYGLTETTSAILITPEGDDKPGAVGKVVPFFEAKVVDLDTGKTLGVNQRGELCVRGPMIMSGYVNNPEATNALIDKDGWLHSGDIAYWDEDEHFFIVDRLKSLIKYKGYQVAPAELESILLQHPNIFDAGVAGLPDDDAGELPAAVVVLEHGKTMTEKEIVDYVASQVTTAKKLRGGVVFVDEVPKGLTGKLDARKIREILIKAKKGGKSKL
#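 Purified P. pyralis luciferase, 10 nM final, with Km-level 10 uM D-luciferin and 10 uM ATP in 50 mM Tris acetate pH 7.5, 10 mM Mg acetate, 0.01% Tween-20, 0.05% BSA; 6-point qHTS titration about 60 µM downward; luminescence read.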
# Active calls of the source: *; ? = inconclusive; . = no result shown; [ ] = remark or other dose. Calls come from the whole dose curve; as a rule, active = well fitted curve in the direction sought with a large enough effect; inconclusive = small, poorly fitted or top-dose-only effect, or another doubt; inactive = no such curve, though single readings can be large; an effect the other way counts as inactive or inconclusive. Potency is the fitted concentration of half-maximal effect.
SMILES,SMN2 splice up,NPC1 promoter act,ELG1 genotox,ELG1 repair inh,Rab9 prom act,FLuc modulator
CCCc1cc(C(=O)Nc2c(C)nn(Cc3c(Cl)cccc3Cl)c2C)no1,?,.,.,.,.,4%
CN(C)c1ccc(/C=N/NC(=O)c2ccccc2Cl)cc1,22µM*,-1%,?,?,13%,17µM*
COc1cc(-c2cc3nc(C)c(C)c(=O)n3[nH]2)cc(OC)c1OC,-4%,0%,0%,?,-6%,-5%
COc1cc(/C=C/C(=O)OCC(=O)N(C)Cc2ccccc2)ccc1O,.,-2%,0%,2%,-6%,-2%
O=C(CCc1nnc(-c2ccc(-c3ccccc3)cc2)o1)N1CCCCC1,.,?,?,?,?,13µM*
CCOc1ccc(-c2cc(C(=O)Nc3ccc4c(c3)OCCO4)c3ccccc3n2)cc1,?,25%,2%,-19%,?,2.4µM*
CC1(C)SC2c3ccccc3C(=O)N2[C@@H]1C(=O)O (stereo partly drawn),.,-1%,1%,10%,-13%,3%
Cc1ccc(CSc2cn(CC(=O)N3CCCC3)c3ccccc23)cc1,.,.,.,.,.,15µM*
O=C(O)c1ccc(NC2=C/C(=N/S(=O)(=O)c3ccccc3)c3ccccc3C2=O)cc1,-103%,-40%,-16%,4.6µM*,-39%,15µM*
COc1ccc2oc3ccc(OC)cc3c(=O)c2c1,?,3.2µM*,?,?,2.8µM*,3µM*
Cc1cccc(C)c1NC(=O)CSc1nc2ccccc2c2nc(CCc3c(C)n[nH]c3C)nn12,.,.,.,.,.,4%
CC1CCN(c2ccc3c(c2)S(=O)(=O)c2cccc(C(=O)NC[C@@H]4CCCO4)c2C3=O)CC1,.,.,-2%,-22%,.,.
CC(C)(C)C(=O)Nc1sc(-c2ccccc2)cc1C(=O)O,.,4.5µM*,15%,?,3.2µM*,11µM*
COc1ccc(C(=O)NCC2OCCc3ccccc32)cc1 (stereo not drawn),-18%,29%,7%,?,17%,15µM*
COc1ccc(NS(=O)(=O)CC(C)C)c(OC)c1,12%,-3%,0%,3%,0%,4%
Oc1cc(O)c2c(c1)O[C@@H](c1ccc(O)c(O)c1)[C@H](O[C@@]1(c3cc(O)c(O)c(O)c3)Oc3cc(O)cc(O)c3[C@H](O)[C@@H]1O)C2,-7%[9.22 µM],.,.,.,.,.
COc1ccc(-c2cc(C(=O)Nc3c(C)nn(Cc4ccccc4)c3C)no2)cc1,-27%,2%,0%,-11%,0%,-1%
CC(C)(C)C(=O)NC(=S)Nc1ccccn1,16%,-1%,6%,?,-2%,-4%
O=C(CN1C(=O)S/C(=C/c2ccc(N3CCOCC3)cc2)C1=O)N1CCOCC1,?,27%,?,?,22%,3µM*
CCN(CC)c1ccc(NC(=O)Nc2ccccc2C(F)(F)F)cc1,7%,?,0%,?,3.2µM*,-19%
O=C(Nc1sc2c(c1C(=O)O)CCCCC2)c1ccco1,11µM*,2.8µM*,?,?,?,4.3µM*
COc1ccc(CCNS(=O)(=O)c2ccc3oc(C(=O)O)c(C)c3c2)cc1OC,9%,-7%,-1%,6%,0%,1%
CN1/C(=C\C(=O)COC(=O)c2ccc(O)cc2)C(C)(C)c2ccccc21,.,1%,-7%,21µM*,-1%,5%
Cc1ccc(S(=O)(=O)C(CNC(=O)COc2ccc(Cl)cc2)c2ccco2)cc1 (stereo not drawn),.,.,.,.,.,-12%
O=C(Nc1cccc2cccnc12)c1ccc(Cl)cc1,.,7%,13%,?,10%,30µM*
SMILES,SMN2 splice up,NPC1 promoter act,ELG1 genotox,ELG1 repair inh,Rab9 prom act,FLuc modulator
Nc1c2c(nc3c1CCCC3)CCCC2 (tested in a mixture with another compound),.,-1%,-2%,?,-1%,-1%
O=C(NC1=NCCS1)c1ccccc1,.,21%,16%,?,23%,-18%
Cc1ccc(C(=O)Oc2ccc(N3C(=O)CCC3=O)c(C)c2)cc1,7%,-4%,7%,8%,-14%,2.7µM*
O=C(O)c1cc(=O)[nH]c(SCc2ccccc2)n1,2%[9.22 µM],.,.,.,.,.
CN1C(=O)/C(=C/c2cn(CC(=O)N3CCCCC3)c3ccccc23)c2ccccc21,-3%,0%,-14%,21µM*,-1%,?
Cc1ccc2nc(NC(=O)C3CCCN(S(=O)(=O)c4cnc[nH]4)C3)sc2c1 (stereo not drawn),?,?,5%,?,?,12µM*
Cc1ccc(C)c(S(=O)(=O)Nc2ccc(C(=O)NCCc3ccccn3)cc2)c1,5%,-1%,1%,-1%,-4%,-6%
Cc1cc(C)cc(NC(=O)c2cc(S(=O)(=O)N3CCOCC3)cn2C)c1,.,.,.,.,.,-2%
CCc1ccc(S(=O)(=O)/N=C2\C=C(Nc3cccc(C(=O)O)c3)C(=O)c3ccccc32)cc1,.,-17%,-26%,?,-7%,?
COc1cc(/C=C2\SC(=Nc3ccc(N4CCOCC4)cc3)N(C)C2=O)ccc1OC(C)C(=O)O (stereo not drawn),9%,-1%,3%,6%,0%,?
COc1ccc(C)cc1NC(=O)n1ncc2cc(Cl)ccc21,.,27%,0%,-7%,12%,0%
O=C(/C=C/c1ccc2c(c1)OCO2)c1cccnc1,.,2%,1%,11%,-1%,15µM*
NS(=O)(=O)c1ccc(CCNc2nc3c(-c4cccc(F)c4)nnn3c3ccc(Cl)cc23)cc1,20%,.,.,.,.,-4%
Nc1nc(-c2ccccc2)cn1/N=C/c1ccccc1,.,-9%,?,?,0%,15µM*
CCNc1ccc(-c2nc(-c3ccco3)no2)cc1[N+](=O)[O-],.,.,.,.,.,15µM*

# High-throughput results (PubChem)
